PubChem BioAssay
Activity calls are given as the source filed them. Unless noted, the rule behind the calls is not given here.

Assays:
[1] = test system: Wnt5a (protein binding on small-molecule microarray); test: small molecules binding Wnt5a protein – biophysical, small-molecule microarray, 635/667 nm fluorescence, primary screen (AID 1142); details: 635 nm fluorescence, higher = more signal;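 note: fluorescence read at 667 nm with signal to noise per printed feature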
[2] = ATP-based viability of Huh7 replicon cells – cell-based, CellTiter-Glo luminescence, basal, 48 h, cytotoxicity control for HCV replication inhibitor project, primary screen (AID 1143); details: higher = more signal, called active from +8 up or from −8 down;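 note: Huh7 hepatoma cells carrying a hepatitis C replication reporter with no stimulus; test concentration not given here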
[3] = Pseudomonas biofilm growth suppression – PAO1 strain, BacTiter-Glo luminescence, LB-PBS, primary screen (AID 1144); details: P. aeruginosa PAO1 biofilm, 12 h, higher = more signal
[4] = basal CRE-LacZ reporter activity in PC12 – cell-based, unstimulated, primary screen (AID 1145); details: no forskolin, luminescence, 4.5 h, higher = more signal, called active from +8 up or from −8 down
[5] = forskolin-driven CRE-LacZ activity in PC12 – cell-based, CRE-LacZ reporter, forskolin-stimulated, primary screen (AID 1146); details: luminescence, 4.5 h, higher = more signal, called active from +8 up or from −8 down;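 note: PC12 cells with 6xCRE LacZ reporter stimulated by forskolin 10 µM; beta-galactosidase reporter signal reflecting CREB driven transcription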
[6] = target: Streptavidin (Streptomyces avidinii) (UniProt P22629); test: compounds binding control protein streptavidin – biophysical, small-molecule microarray, 635/667 nm fluorescence, artefact control for SMM compound annotation, primary screen (AID 1147); details: higher = more signal;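 note: signal reflects streptavidin binding to arrayed compounds as a control protein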
[7] = probe aInhba binding on compound microarray – biochemical, small-molecule microarray, 635/667 nm fluorescence, primary screen (AID 1148); details: higher = more signal;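 note: score merges 667nm spot fluorescence with signal-to-noise for antibody binding to printed compounds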
Torsin-1A (Homo sapiens) [8] = target: Torsin-1A (Homo sapiens) (UniProt O14656); test: TOR1A wild-type binding on microarray – cell lysate, small-molecule microarray, lysate, 635/667 nm, primary screen (AID 1149); details: COS7 hTOR1A-WT lysate, 635 nm fluorescence, higher = more signal
Torsin-1A (Homo sapiens) [9] = target: Torsin-1A (Homo sapiens) (UniProt O14656); test: torsin A mutant lysate binding on microarrays – cell lysate, small-molecule microarray, COS7 lysate, 635/667 nm fluorescence, primary screen (AID 1150); details: COS7 hTOR1A mutant lysate, 635 nm fluorescence, higher = more signal;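 note: score pools 667 nm emission and signal to noise measuring lysate protein binding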
[10] = test system: Sonic hedgehog protein (Shh); test: Sonic hedgehog microarray binding compounds – biochemical, small-molecule microarray, 635/667 nm fluorescence, primary screen (AID 1151); details: 635 nm fluorescence, higher = more signal;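 note: Shh protein binding to compounds spotted on small-molecule microarray slides; score combines spot fluorescence intensity with signal-to-noise across triplicate slides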

Torsin-1A (Homo sapiens), sequence (O14656 whole entry, looked up): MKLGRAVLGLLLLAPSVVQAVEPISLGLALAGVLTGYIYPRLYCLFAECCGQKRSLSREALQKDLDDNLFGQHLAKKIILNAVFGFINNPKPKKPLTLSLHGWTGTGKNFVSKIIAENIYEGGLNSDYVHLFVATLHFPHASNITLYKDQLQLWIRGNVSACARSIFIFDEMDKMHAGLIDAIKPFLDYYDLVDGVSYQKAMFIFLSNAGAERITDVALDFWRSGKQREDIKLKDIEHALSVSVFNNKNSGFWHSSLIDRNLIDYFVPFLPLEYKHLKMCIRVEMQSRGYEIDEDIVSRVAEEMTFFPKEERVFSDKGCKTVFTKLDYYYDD
Streptavidin (Streptomyces avidinii), sequence (P22629 whole entry, looked up): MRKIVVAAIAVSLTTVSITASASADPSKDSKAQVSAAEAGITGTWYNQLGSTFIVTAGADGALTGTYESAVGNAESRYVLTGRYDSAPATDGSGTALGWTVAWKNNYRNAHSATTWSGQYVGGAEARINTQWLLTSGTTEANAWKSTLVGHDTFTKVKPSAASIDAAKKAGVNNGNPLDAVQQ

Compound	composite z-score [1]	z-score [2]	z-score [3]	z-score [4]	z-score [5]	composite z-score [6]	composite z-score [7]	composite z-score (Torsin-1A (Homo sapiens) [8])	composite z-score (Torsin-1A (Homo sapiens) [9])	composite z-score [10]
CCC(CC)C(O)C1C=CC2C(=O)N(c3ccccc3)C(=O)C2N1Nc1ccccc1 (stereo not given)	0.213	-0.125 (inactive)	-1.63 (inactive)	1.01 (inactive)	-0.814 (inactive)	1.21	0.948	-0.0952	0.423	0.494
C=CC[C@]1(C(N)=O)COC(c2ccc(OCCCO)cc2)=N1	0.469	-1.33 (inactive)	-0.151 (inactive)	0.0359 (inactive)	0.127 (inactive)	-0.266	0.027	1	1.18	0.395
COC(=O)[C@@]1(Cc2ccc(OC)cc2)[C@H]2c3cc(C(=O)N4CCCC4)n(CCCNc4ncc(C(F)(F)F)cc4Cl)c3C[C@H]2CN1C(=O)c1ccccc1	1.53	-3.28 (inactive)	0.0557 (inactive)	0.769 (inactive)	0.627 (inactive)	1.25	0.826	0.0188	0.27	-0.418
